Hits are enriched below; roughly 11% of the tested compounds scored in any of these assays.
Pf growth 96h = Primary qHTS for delayed death inhibitors of the malarial parasite plastid, 96 hour incubation; P. falciparum luciferase reporter growth, 96 h; Potency, µM (top dose mostly 28.7 µM), inactives show at the highest dose activity change, negative = inhibition, actives largely listed as inhibitors; actives 6.9% (n = 320,000)
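Parasite growth measured via integrated firefly luciferase reporter in P. falciparum. Infected erythrocytes at 2% hematocrit, 0.05% parasitemia final were treated 96 hours at 37 C under 5% CO2, and luminescence was read.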
AMA1-RON2 inh = qHTS for Inhibitors of AMA1-RON; Towards Development of Antimalarial Drug Lead: Primary Screen; Potency, µM (titrated, usually from 58.2 µM), for the others: top-dose activity change, negative = inhibition, most hits filed as inhibitors; actives 0.2% (n = 360,000); AID 720542, 2013; Plasmodium falciparum AMA1 (3D7) - RON2 peptide interaction; AlphaScreen AMA1-biotinylated RON2 peptide binding;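 note: 0% = vehicle wells and -100% = peptide control; nearly all actives have a fitted effect of over 45% in size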
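AMA1 (3D7) with his tag at 25 nM final met compounds first, then biotinylated RON2 peptide at 25 nM; detection used donor plus acceptor beads, 10 µg/mL apiece, read by AlphaScreen after 30 min at room temperature.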
Pf growth 48h = Primary qHTS for delayed death inhibitors of the malarial parasite plastid, 48 hour incubation | actives 5.9% (n = 310,000) | Potency, µM (titrated, usually from 28.7 µM), inactives show at the top dose activity change, negative = inhibition, most hits filed as inhibitors | AID 504832, 2011 | P. falciparum luciferase growth in erythrocytes, 48 h
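Compounds are pin-transferred into medium, infected erythrocytes (2% hematocrit, 0.1% parasitemia final) are added, and plates sit one parasite generation at 37 C in 5% CO2. Detection reagent is then added and luminescence measured.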
HCV inh = qHTS Assay for Inhibitors of Hepatitis C Virus (HCV) | Huh7.5.1 HCVcc-Cre infection, luciferase reporter, 44 h | Potency, µM (doses to about 41.8 µM), inactives show at the top dose activity change, negative = inhibition, most hits filed as inhibitors | actives 3.4% (n = 340,000)
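Whole-lifecycle infectious HCVcc-Cre system; cells 1,000/well, compound then virus (~0.5 moi) added 4 h after plating, 44 h culture. Luciferase read 15 sec following 15 min substrate incubation, room temp.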
* hit, by the source's call; [ ] = remark or other dose. Calls come from the whole dose curve; as a rule, active = well fitted curve in the direction sought with a large enough effect; inconclusive = small, poorly fitted or top-dose-only effect, or another doubt; inactive = no such curve, though single readings can be large; an effect the other way counts as inactive or inconclusive. Unless noted, % is set by controls: 0 for no effect and ±100 for the full control effect; potency is the fitted concentration of half-maximal effect.

How did O=C(O)c1ccc(CN2C[C@@H](CO)O[C@@H](n3cnc4c(NCc5ccco5)ncnc43)C2)cc1 do in these assays?
AMA1-RON2 inh: -6%

What do the screens show for `CCc1cc(C(=O)N2CCN(S(=O)(=O)c3cc(C)ccc3C)CC2)sc1C`?
Pf growth 96h: inconclusive; AMA1-RON2 inh: -8%; Pf growth 48h: 13µM*; HCV inh: inconclusive

How did COc1ccccc1C(=O)Nc1ccc(S(=O)(=O)N2CCCCC2c2cccnc2)cc1 (stereo not given) do in these assays?
Pf growth 96h: 3.3µM*; AMA1-RON2 inh: -16%; Pf growth 48h: inconclusive; HCV inh: inconclusive

What do the screens show for `CC(C)(C)NS(=O)(=O)c1ccc(C(=O)Nc2ccc3c(c2)OCO3)cc1`?
Pf growth 96h: 14%; AMA1-RON2 inh: 25%; Pf growth 48h: 8%; HCV inh: 9%

What do the screens show for `Fc1ccc(CNc2ccc(N3CCN(Cc4ccccc4)CC3)cc2)cc1`?
Pf growth 96h: 9.3µM*; AMA1-RON2 inh: inconclusive; Pf growth 48h: -22%; HCV inh: inconclusive

Results for CC(Oc1cccc(Cl)c1)C(=O)Nc1ccc(S(=O)(=O)N(C)C2CCN(C)CC2)cc1 (stereo not given) ?
Pf growth 96h: inconclusive; AMA1-RON2 inh: -3%[11.6 µM]; Pf growth 48h: 9.3µM*; HCV inh: inconclusive

Results for Cn1c(=O)[nH]c(=O)c2c1nc(CN1CCN(c3cccc(Cl)c3)CC1)n2CCCc1ccccc1 ?
Pf growth 96h: 13%; AMA1-RON2 inh: 5%; Pf growth 48h: 9.3µM*; HCV inh: 4%

Results for COc1ccccc1C(c1nnnn1Cc1ccccc1)N1CCN(c2nc3ccccc3s2)CC1 (stereo not given) ?
Pf growth 96h: -5%[5.75 µM]; AMA1-RON2 inh: -6%; Pf growth 48h: 3.3µM*; HCV inh: 13µM*

Results for Cc1ccc(NC(=O)c2cc(S(=O)(=O)N3CCOCC3)cs2)cc1 ?
Pf growth 96h: 34%; AMA1-RON2 inh: -3%; Pf growth 48h: inconclusive; HCV inh: inconclusive

How did Cc1onc(-c2c(F)cccc2Cl)c1C(=O)Nc1ccccc1N1CCOCC1 do in these assays?
Pf growth 96h: 2.6µM*; AMA1-RON2 inh: -12%; Pf growth 48h: 1.9µM*; HCV inh: -15%

Results for OC(COCC1CC=CCC1)Cn1cnc2ccccc21 (stereo not given) ?
Pf growth 96h: inconclusive; AMA1-RON2 inh: 0%; HCV inh: -7%

What do the screens show for `CCn1c(C)nc2cc(C(=O)NNC(=S)NC(=O)c3ccc(OC)cc3)ccc21`?
Pf growth 96h: 1%; AMA1-RON2 inh: 70%; Pf growth 48h: 0%; HCV inh: inconclusive

Results for CCCc1cc(=O)[nH]c(SCC(=O)c2[nH]c(C)c(C(=O)OCC)c2C)n1 ?
Pf growth 96h: -14%; AMA1-RON2 inh: -1%; Pf growth 48h: 6%; HCV inh: 11µM*

Results for COc1cc(/C=C(/C#N)c2nc(-c3cc4ccccc4oc3=O)cs2)cc([N+](=O)[O-])c1O ?
Pf growth 96h: inconclusive; Pf growth 48h: 2.3µM*

What do the screens show for `COc1cc(C(=O)N2CCC(NC(=O)C(Cc3ccc(C)cc3)NC(C)=O)CC2)cc(OC)c1OC` (stereo not given)?
Pf growth 96h: 5.9µM*; AMA1-RON2 inh: -1%; Pf growth 48h: -4%; HCV inh: 16%

How did CC(C)CN(C(=O)COC(=O)CSc1ccccc1)c1c(N)n(Cc2ccccc2)c(=O)[nH]c1=O do in these assays?
Pf growth 96h: 34%; AMA1-RON2 inh: -15%; Pf growth 48h: -10%; HCV inh: -3%

How did N#CCc1c(C#N)c(N)nc(N2CCN(c3ccc(F)cc3)CC2)c1C#N do in these assays?
AMA1-RON2 inh: 8%; Pf growth 48h: 9.3µM*; HCV inh: inconclusive

How did Clc1ccc2nc(-c3cccc(SC4CCCCC4)c3)c(NCc3ccccc3)n2c1 do in these assays?
Pf growth 96h: 3.7µM*; AMA1-RON2 inh: 23%; Pf growth 48h: 4.1µM*; HCV inh: -4%

Results for CN(c1ccc(C(=O)Nc2ccc(S(=O)(=O)N3CCCC3)cc2)cc1)S(C)(=O)=O ?
Pf growth 96h: inconclusive; AMA1-RON2 inh: 2%; Pf growth 48h: -15%; HCV inh: 5µM*

How did COc1ccccc1-c1c(C)nn2c(C)cc(C)nc12 do in these assays?
Pf growth 96h: 13µM*; AMA1-RON2 inh: 1%; Pf growth 48h: -8%; HCV inh: -6%

How did O=S(=O)(c1cccc2nsnc12)N1CCCCC1 do in these assays?
Pf growth 96h: 8.3µM*; AMA1-RON2 inh: 0%; Pf growth 48h: 11%; HCV inh: inconclusive

What do the screens show for `C=CCOc1ccccc1/C=N/NC(=O)c1ccc(Cl)cc1Cl`?
Pf growth 96h: -9%; AMA1-RON2 inh: 0%; Pf growth 48h: 4%; HCV inh: -18%

How did Cc1ccc(NC(=O)c2cc(S(=O)(=O)N3CCc4ccccc43)cn2C)cc1C do in these assays?
Pf growth 96h: -1%; AMA1-RON2 inh: -8%; Pf growth 48h: inconclusive; HCV inh: inconclusive

Results for Cc1ccc(-n2cc(CN(C)Cc3nccn3C)c(-c3ccc(F)cc3)n2)cc1 ?
Pf growth 96h: -18%; AMA1-RON2 inh: 6%; Pf growth 48h: 8.3µM*; HCV inh: -18%

Results for COc1ccc(S(=O)(=O)NC(=O)C2(C)CCN2C(=O)C2CC2)cc1 (stereo not given) ?
AMA1-RON2 inh: -6%

How did CC(C)(C)OC(=O)N1CCC(CC2CC(c3cccc(Br)c3)=NO2)(C(=O)NCC2CCCCC2)CC1 (stereo not given) do in these assays?
Pf growth 96h: inconclusive; AMA1-RON2 inh: -25%; Pf growth 48h: inconclusive; HCV inh: -2%

What do the screens show for `O=C(Nc1ccc([N+](=O)[O-])cc1)Nc1nc(-c2ccc(Cl)s2)cs1`?
Pf growth 96h: inconclusive; AMA1-RON2 inh: 0%; Pf growth 48h: 1.9µM*; HCV inh: inconclusive

What do the screens show for `O=C(NCC(=O)N(c1cccnc1)C(C(=O)NC1CCCC1)c1ccccc1F)c1ccco1` (stereo not given)?
Pf growth 96h: 5%; AMA1-RON2 inh: 7%; Pf growth 48h: 11%; HCV inh: -2%

What do the screens show for `CC(C)(C)c1ccc(C(=O)NCC2CCCN2S(=O)(=O)c2ccccc2)cc1` (stereo not given)?
Pf growth 96h: 13µM*; AMA1-RON2 inh: 0%; Pf growth 48h: 9.3µM*; HCV inh: inconclusive

How did CC(NC(=O)NNC(N)=S)(C(F)(F)F)C(F)(F)F do in these assays?
Pf growth 96h: -16%; AMA1-RON2 inh: 49%; Pf growth 48h: 3%; HCV inh: 4%

What do the screens show for `COC(C[C@@H](O)CC(=O)COCc1ccccc1)OC`?
Pf growth 96h: 72%; AMA1-RON2 inh: 4%; Pf growth 48h: 39%; HCV inh: 2.8µM*

What do the screens show for `C(=N\N(c1ccccc1)c1ccccc1)/c1ccc(N2CCOCC2)s1`?
Pf growth 96h: 8.3µM*; AMA1-RON2 inh: -29%; Pf growth 48h: inconclusive; HCV inh: -15%

What do the screens show for `OCCNc1nc(Nc2ccc(O)cc2)nc2ccccc12`?
Pf growth 96h: 5.2µM*; AMA1-RON2 inh: -11%; Pf growth 48h: 1.7µM*; HCV inh: -19%

How did CN(c1ccc(F)cc1)S(=O)(=O)c1ccc(Cl)c(C(=O)NC2(C)CCS(=O)(=O)C2)c1 (stereo not given) do in these assays?
Pf growth 96h: inconclusive; AMA1-RON2 inh: -2%; Pf growth 48h: -9%; HCV inh: -18%
